# In the library only some 19% were active in any assay of this set; here they are far more common.
# HT1080NT lethal = kills 2HG-producing HT-1080-NT fibrosarcoma cells; HT-1080-NT fibrosarcoma viability, CellTiter-Glo ATP luminescence, 48 h; Potency, µM (series often up to 46.1 µM), for inactives: at the highest dose activity, negative = less viability, most hits filed as cytotoxic; actives 1.6% (n = 360,000); AID 686970;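 further: NT is the 2HG producing partner of a matched IDH1 knockdown line; potency means the concentration at half of the fitted maximal effect; 0% = DMSO-treated cells and -100% = media-only wells without cells; nearly all actives have a fitted effect of over 55% in size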
#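 HT-1080-NT; 750 cells/well; 5% FBS RPMI; 48 h compound, 37 degrees C; CellTiter-Glo luminescence; curve fitting and curve-class assignment.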
# IL1B secr inh = inflammasome signaling inhibition, IL-1 beta readout | THP-1 LPS/ATP IL-1B secretion, AlphaLISA, 16 h; active compounds read low | activity change, % at 57.5 µM | actives 4.7% (n = 360,000) | AID 743279; in the data active means activity change below about -50%; inconclusive means mostly about -30% to -49%
#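 THP-1 cells pretreated 1 hr with compounds (up to 57.5 uM final), then stimulated with LPS (250 ng/mL final) plus ATP (1.25 mM final); secreted IL-1B measured by AlphaLISA after 16 hr, decreased signal indicating inhibition.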
# ELG1 repair inh = inhibitors of ELG1-dependent DNA repair in HEK293T cells; HEK293T ELG1-luciferase reporter, luminescence, 16 h; DNA damage induced by 5-fluorouridine; Potency, µM (highest dose often 46.1 µM), inactives show at the top dose activity change, negative = inhibition, most hits filed as inhibitors; actives 2.3% (n = 330,000); AID 504467; further: potency means the concentration at half of the fitted maximal effect; nearly all actives have a fitted effect of over 55% in size
#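 5-Fluorouridine DNA damage + compound/DMSO, 2,000 cells/well, 16 h, 37 °C/5% CO2. ONE-Glo, 30 min RT, luminescence. Readout = decrease in reporter signal.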
# HT1080 IDH1KD tx = toxicity to HT-1080 IDH1 knockdown cells (counter line). HT-1080 IDH1 knockdown viability, ATP luminescence, 48 h. Potency, µM (titrated, usually from 46.1 µM), for the others: at the top dose activity, negative = toxicity, hits mostly cytotoxic. actives 2% (n = 360,000);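 further: potency means the concentration at half of the fitted maximal effect; 0% = DMSO wells and -100% = cell-free medium wells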
#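 % activity derives from luminescence (CellTiter-Glo), normalised to DMSO and no-cell wells. HT-1080-IDH1KD cells, 750/well, had 48 h compound exposure at 37 °C.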
# DT40 TDP1 no CPT = qHTS for Inhibitors of human tyrosyl-DNA phosphodiesterase 1 (TDP1): qHTS in cells in absence of CPT; actives 15% (n = 420,000); Potency, µM (top dose mostly 46.2 µM), inactives show top-dose activity change, negative = growth inhibition, hits mostly inhibitors; DT40 Tdp1-/- hTDP1 cells, no CPT, ATP luminescence, 48 h; AID 686978, 2013; further: potency means the concentration at half of the fitted maximal effect; nearly all actives have a fitted effect of over 55% in size
#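 Chicken DT40 Tdp1-/- cells stably complemented with human TDP1 were seeded at 400 cells/well with DMSO in place of 20 nM camptothecin. After compound pinning, cells grew at least 48 hr at 37 °C; viability read by CellTiter-Glo luminescence.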
# DT40 TDP1 CPT = growth inhibition of DT40 Tdp1-/-;hTDP1 cells with camptothecin (screen for TDP1 inhibitors); chicken DT40 Tdp1-/-;hTDP1 cells + 20 nM CPT, ATP luminescence, 48 h; Potency, µM (doses to about 46.2 µM), for the others: at the highest dose activity change, negative = growth inhibition, most hits filed as inhibitors; actives 12% (n = 420,000); AID 686979; further: potency means the concentration at half of the fitted maximal effect; nearly all actives have a fitted effect of over 55% in size
#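 Chicken DT40 Tdp1-/- cells stably complemented with human TDP1 were seeded at 400 cells/well in medium containing 20 nM camptothecin, exposed to pin-transferred compounds, and grown at 37 °C for at least 48 hr. Viability was read as ATP luminescence.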
# * hit, by the source's call; i = inactive; ? = inconclusive; · = not tested or not shown; [ ] = another dose, or the depositor's remark. Unless noted, the call rests on the fitted dose curve; in most records, active means well fitted curve in the direction sought with a large enough effect; inconclusive means small, poorly fitted or top-dose-only effect, or another doubt; inactive means no such curve, though single readings can be large; an effect the other way counts as inactive or inconclusive. Unless noted, on the % scale 0 is the no-effect control and ±100 the full control effect.
SMILES,HT1080NT lethal,IL1B secr inh,ELG1 repair inh,HT1080 IDH1KD tx,DT40 TDP1 no CPT,DT40 TDP1 CPT
O=C(NC(=S)Nc1ccc(CN2CCOCC2)cc1)c1ccc2c(c1)OCCO2,?,?,?,?,15µM*,?
CCOc1ccc(CNC(=O)C(=O)c2cn(CC(=O)N3CCOCC3)c3ccccc23)cc1OC,5%,i,2%,-4%,10%,4%
O=C(Cc1cccs1)NCCSc1c(-c2ccc(Cl)cc2)[nH]c2ccccc12,?,-17,?,?,13µM*,18µM*
COc1cccc(NC(=S)NC(Cc2ccccc2)c2ccccc2)c1 (stereo not drawn),-19%,-7,·,-27%,16µM*,?
CC(=O)c1ccc(OCCCC(=O)NCCc2ccccc2)cc1,12%,0,?,11%,10%,12%
CCOc1ccc2nc(NC3=NC(C)(C)C=C(C)N3)nc(C)c2c1,?,-26,?,-24%,?,?
Cc1cc(NC(=O)c2ccco2)ccc1NC(=O)c1ccco1,?,-10,?,-26%,?,?
Cc1cccc(CN(C)C)c1CC(O)(c1ccccc1)c1ccccc1,-2%,-4,·,-3%,?,?
COc1cccc(CNC(=O)CN2C(=O)N(c3cccc(Cl)c3)S(=O)(=O)c3ccccc32)c1OC,·,·,·,·,-25%,?
CC(C)Oc1cc(F)ccc1-c1cc(C(=O)NC2CCCCC2)[nH]n1,5%,0,·,3%,?,21µM*
CC1(C)CC(=O)c2cc(OCC(=O)NCCCN3CCN(c4ccc(F)cc4)CC3)ccc2O1,?,?,?,?,?,11µM*
CCc1nc2c(OCC=C(C)C)cccn2c1N(C)C(=O)c1ccc(OC)cc1,?,63,·,?,13µM*,23µM*
O=C(NNC(=O)c1ccccc1Cl)c1cccs1,20%,-8,?,21%,-8%,-5%
CCOc1ccc(CCNC(=O)c2nn(C)c3c2CS(=O)(=O)c2ccccc2-3)cc1OCC,11%,?,18µM*,0%,?,23µM*
CCNc1nc(NCC)n2c(SC(C)C(=O)c3ccc(C)cc3)nnc2n1 (stereo not drawn),4%,1,5%,1%,13µM*,?
N#CCCN(C(=O)COC(=O)c1ccc2c(=O)n3c(nc2c1)CCC3)c1ccc(F)cc1,-8%,-3,2%,-5%,-26%,-17%
COc1ccc(COC(=O)C2=C(C)NC(=O)NC2c2ccccc2OC(C)C)cc1 (stereo not drawn),-21%,-10,-14%,-20%,18µM*,-29%
Cc1ccc2nc(C(Cl)(Cl)Cl)nc(N/N=C/c3ccncc3)c2c1,-4%,38,9%,-6%,?,-20%
CCS(=O)(=O)Nc1cccc(-c2nc3cccnc3s2)c1C,11%,8,?,3%,?,-9%
O=[N+]([O-])c1cccc(/C=N/Nc2cc(Cl)nc(-c3ccccc3)n2)c1,6%,-77*,?,4%,21µM*,?
O=C(Nc1cccc(Cl)c1)NC1CCS(=O)(=O)C1 (stereo not drawn),7%,3,1%,20%,10%,4%
CCN(CC)CCNC(=O)CSc1c2c(nc3cc(Cl)ccc13)CCCC2,?,-104*,?,?,?,?
Cc1ccc(Cc2c(C)nc3nc(SCC(=O)NCCCN4CCCCCC4)nn3c2C)cc1,-15%,-23,?,-14%,?,?
O=C(NN1C(=O)/C(=C/c2cccs2)SC1=S)c1ccncc1,-1%,-9,4.1µM*,-12%,-12%,2%
CCOc1cc(CNc2ccccc2)cc(Br)c1OCC(=O)NC(C)(C)C,?,-87*,-11%,?,?,?
CCCCn1c(N)c(N(CCOC)C(=O)CN(C)S(=O)(=O)c2ccc(C)cc2)c(=O)[nH]c1=O,0%,5,0%,-3%,20%,-1%
COc1ccc(NC(C)C(=O)Nc2ccc(C(C)(C)C)cc2)cc1Cl (stereo not drawn),?,-54*,16%,?,?,29µM*
Cn1c(NC(=O)c2cc(Cl)ccc2Cl)cc(=O)n(C)c1=O,3%,6,17%,2%,1%,4%
COCCNc1nc(Nc2ccccc2Cl)c2sccc2n1,?,-11,·,?,23µM*,?

# Assay outcomes: PubChem, National Center for Advancing Translational Sciences (NCATS)
